HCV inh: HCV inhibition; Huh7.5.1 HCVcc-Cre infection, luciferase reporter, 44 h; Potency, µM (doses to about 41.8 µM), for inactives: top-dose activity change, negative = inhibition, actives largely listed as inhibitors; hit rate 3.4% among 340,000; AID 651820; active = well fitted inhibition curve with a large enough effect; inconclusive = small, poorly fitted or top-dose-only effect, or another doubt; inactive = no such curve, though single readings can be large or run the other way
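Luciferase read-out (15 sec integration) after a 15 min room-temperature substrate step quantifies HCVcc-Cre infection. Cells, 1,000 per well, had compound added 4 h post-plating, then virus at ~0.5 moi, and were cultured 44 h.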
Lassa entry inh: Lassa virus entry inhibition. Lassa virus pseudotype entry inhibition, cell reporter. Potency, µM (doses to about 37.9 µM), for inactives: at the highest dose activity change, negative = inhibition, usual class: inhibitors. hit rate 1.2% among 300,000. AID 540256; calls by dose curve; tested in HEK293 cells; note: nearly all actives have a fitted effect of over 50% in size
Vaccinia Venus: vaccinia inhibition (Venus reporter); Vaccinia virus Venus reporter expression, fluorescence; Potency, µM (highest dose often 36.5 µM), for the others: top-dose activity change, negative = inhibition, most hits filed as inhibitors; hit rate 0.46% among 330,000; calls by dose curve; tested in A549 cells; note: nearly all actives have a fitted effect of over 30% in size
VACV mCherry inh: vaccinia inhibition (mCherry reporter). Vaccinia virus mCherry reporter infection, fluorescence. Potency, µM (highest dose often 36.5 µM), inactives show top-dose activity change, negative = inhibition, hits mostly inhibitors. hit rate 0.63% among 310,000. AID 720579; calls by dose curve; tested in A549 cells; note: nearly all actives have a fitted effect of over 35% in size
MARV entry inh: inhibitors of Marburg virus binding or cell entry; Marburg virus pseudotyped entry inhibition, cell reporter; AID 540276; hit rate 1.8% among 300,000; Potency, µM (series often up to 37.8 µM), for the others: at the top dose activity change, negative = inhibition, actives largely listed as inhibitors; calls by dose curve; tested in HEK293 cells
* hit, by the source's call; i = inactive; ? = inconclusive; nt = not tested or not shown; [ ] = dose if it differs, or a comment. Compounds with a hit are over-represented: about 4.6% of the library has one in this group of screens. % is set by controls: 0 for no effect and ±100 for the full control effect; potency is the fitted concentration of half-maximal effect.

SMILES	HCV inh	Lassa entry inh	Vaccinia Venus	VACV mCherry inh	MARV entry inh
CN(C(=O)c1ccco1)c1nc(CC(=O)Nc2ccccc2)cs1	-19.1%	24.9%	-12.3%	nt	17.8µM*
COC(=O)c1ccc(Oc2nc(Nc3ccc(C)c(C)c3)nc(N(C)C)n2)cc1	8.91µM*	-5.4%	nt	nt	15.3%
Cc1cccc(Nc2nc(NCc3ccco3)c3ccccc3n2)c1	6.31µM*	5.8µM*	12.6µM*	?	?
COc1ccc2c(c1)OC(C)CN(CCNC(=O)c1ccc(-n3cccn3)cc1)C2 (stereo not drawn)	nt	nt	-11.0%	-25.9%	nt
COCCCN(C(C)=O)c1nc(-c2ccccc2)cs1	12.6µM*	?	nt	nt	23.0%
CN1CCC(=C2c3ccccc3Sc3ccccc32)CC1	10µM*	nt	?	?	nt
Cc1cc2oc(=O)cc(Cn3ncc(Cl)c(Cl)c3=O)c2cc1Cl	11.2µM*	?	-5.6%	-7.6%	?
O=C1CCCN1c1ncc(S(=O)(=O)c2ccc([N+](=O)[O-])cc2)s1	?	31.0%	?	11.2µM*	1.0%
COc1ccc(NC(=O)c2sc3nc(C)nc(N4CCN(c5ccccn5)CC4)c3c2C)cc1Cl	?	?	-18.6%	-3.2%	2.4%[46.1 µM]
O=C(NCc1cccnc1)C1CCN(C(=O)c2ccc(Cl)cc2Cl)CC1	5.3%	1.2%	-7.1%	-18.8%	0.2%
O=C(Cn1cccn1)N1CCOc2c(cc(-c3ncc(C(F)(F)F)cc3Cl)cc2OCC2CCCO2)C1 (stereo not drawn)	nt	nt	-13.8%	i	nt
CC(C)(C)Nc1nc(NCc2cccnc2)nc(N2CCOCC2)n1	-16.7%	1.5%	-9.7%	-1.4%	14.0%
C#CCOCCOCCOCCNc1nc(N2CCN(C(=O)CCCCCCCCCCNC(=O)Cn3cc(CCCCCN)nn3)CC2)nc(N2CCN(C(=O)CCCCCCCCCCNC(=O)[C@H]([C@@H](C)CC)n3cc(CCCCCN)nn3)CC2)n1	?	nt	10µM*	?	nt
CN(Cc1cccs1)C(=O)c1ccc(S(=O)(=O)N2CCCCC2)cc1	-2.5%	nt	nt	nt	nt
CSc1ccc(CN2CCC(CO)(Cc3ccc(Cl)cc3)CC2)cc1	?	12.6µM*	13.9%	-5.8%	?
Cc1nc(SCCC(=O)O)c2cc(-c3ccccc3)sc2n1	-6.6%	?	-7.5%	i	3.98µM*
COc1ccc(NS(=O)(=O)c2ccc(N3CCOCC3)c(NC(=O)c3ccc(OC)cc3)c2)cc1	?	?	-26.4%	?	?
Cc1cccc(NC(=O)CSc2nnc(NC(=O)CN3CCCCC3)s2)c1	1.6%	-4.0%	nt	nt	1.3%
Cc1cnc(SCCN2CCOCC2)nc1C1CCCN(C(=O)c2cccc3c(C)c(C)[nH]c23)C1 (stereo not drawn)	nt	nt	0.2%	-18.3%	nt
CCOc1ccc(-c2cc(C(=O)NCCc3ccccc3)c3c(-c4ccc(C)cc4)[nH]nc3n2)cc1	nt	-0.6%[46.1 µM]	-24.2%	-13.6%	nt
COCCNC(=O)c1c(N)n(-c2cccc(C)c2)c2nc3ccccc3nc12	11.2µM*	-26.0%	-12.9%	nt	?
O=C(Nc1cc2ccc(O)cc2oc1=O)c1ccc(F)cc1	nt	?	-13.1%	-22.1%	nt
C=C(C)COc1ccc(-c2[nH]ncc2-c2ccccc2)c(O)c1	-22.4%	8.91µM*	?	nt	?
Cc1cc(C(C)(C)C)cc(C)c1CC1=NCCN1	-7.7%[8.37 µM]	?	-7.7%	-2.6%	7.94µM*
CC(C)N1CCN(C(=O)c2ccc(OC3CCN(CCc4ccccc4)CC3)cc2)CC1	?	-16.3%	-11.4%	-13.8%	11.2µM*
SMILES	HCV inh	Lassa entry inh	Vaccinia Venus	VACV mCherry inh	MARV entry inh
COC(=O)N/N=C/c1cc(C)n(-c2ccccc2)c1C	-1.3%	2.4%	nt	nt	-0.8%
CCN1CCCC1CNC(=O)c1cnn(-c2nccc(-c3ccc(C)o3)n2)c1C1CC1 (stereo not drawn)	nt	nt	-7.1%	-16.2%	nt
Cc1ccc2cccc(OCC(=O)Nc3cccc(S(=O)(=O)N4CCCC4)c3)c2n1	5.62µM*	?	-27.5%	-18.2%	?
Cc1cnc(CNc2ncnc3ccc(-c4cccc(C#N)c4)cc23)cn1	nt	nt	17.0%	13.0%	nt
NC(=O)C1(N2CCCCC2)CCN(C2CC(=O)N(Cc3cccs3)C2=O)CC1 (stereo not drawn)	4.3%	20.8%	-18.5%	i	-17.0%
COc1ccc(OC)c(Nc2nc(NCc3ccco3)c3ccccc3n2)c1	11.2µM*	-9.2%[46.1 µM]	-23.3%	-22.5%	12.6µM*
Cc1ccc(CNC(=O)C2CCCN(c3nc4ccccc4n4cccc34)C2)cc1 (stereo not drawn)	nt	1.5%[46.1 µM]	2.3%	-5.0%	nt
Nc1ncc(-c2ccccc2)c(-c2ccc(OCc3ccccc3)cc2O)n1	1.78µM*	?	-23.7%	?	-29.0%
CC(C)(C)c1ccc(C(=O)NC2(C(F)(F)F)C(=O)Nc3c2c(=O)[nH]c(=O)n3-c2ccccc2)cc1 (stereo not drawn)	nt	-0.3%[46.1 µM]	-1.2%	-4.9%	4.4%[46.1 µM]
C=CCC[C@H](Cc1ccc(F)cc1)C(=O)OC[C@H](Cc1c[nH]c2ccccc12)NC(=O)[C@@H](CC=C)CC(=O)N(CCO)Cc1ccccc1	?	nt	11.2µM*	?	nt
Cc1ccc(NC(=O)COC(=O)c2ccccc2F)cc1S(=O)(=O)N1CCCCC1	-0.8%	24.8%	-12.8%	-18.1%	?
Cc1ccc2c(c1)C(=NC1CCCCC1)c1cc3ccccc3nc1-2	2.2%	1.0%	10.6%	-4.3%	?
CN1CCN(c2ccc(-c3cccc(NC(=O)COc4ccc(Cl)cc4)c3)nn2)CC1	?	?	-22.6%	-3.0%	?
C=N[C@@H](C(=O)N[C@@H]1C(=O)N2[C@@H]1SC(C)(C)[C@@H]2C(=O)O)c1ccccc1	nt	nt	-7.5%	-9.1%	nt
COc1cccc(CN(Cc2ccco2)S(=O)(=O)c2ccc(S(=O)(=O)NCc3ccccc3)cc2)c1OC	11.2µM*	?	nt	nt	-22.9%
COc1ccc(-n2c(CCNC(=O)c3ccc(-c4cccc(F)c4)cc3)nnc2SC)cc1	nt	nt	-10.7%	-17.5%	nt
O=C(Nc1ccc(Cl)cc1)c1cc(S(=O)(=O)N2CCOCC2)cs1	5.62µM*	?	nt	nt	?
COc1ccccc1NC(=S)N(Cc1ccc(C)cc1)Cc1ccccn1	11.0%	-29.3%[46.1 µM]	-4.0%	-0.1%	?
O=C(c1ccc(N2CCN(C3CC(=O)N(Cc4cccs4)C3=O)CC2)cc1)c1cccnc1 (stereo not drawn)	12.6µM*	?	-20.1%	-2.5%	?
CCC(C)(C)n1nnnc1C(c1cc2ccc(C)cc2[nH]c1=O)N(Cc1cccnc1)Cc1ccco1 (stereo not drawn)	-17.1%	-13.1%	-24.0%	i	?
Cc1ccc(OCC(=O)Nc2cccc(S(=O)(=O)N3CCCCC3)c2)c([N+](=O)[O-])n1	?	-0.6%	-24.4%	-11.9%	?
COc1ccc(/C=C2\CCCC3C2=NN(C(=O)c2scnc2C)C3c2ccc(OC)c(OC)c2)cc1OC (stereo not drawn)	0.1%	5.17µM*	nt	nt	?
O=C(Nc1ccc(Cl)c(S(=O)(=O)N2CCOCC2)c1)C1CCC1	-10.1%	nt	nt	nt	nt
CCOC(=O)c1c(NC(=S)NC(=O)c2ccc(Cn3cc(Cl)cn3)o2)sc2c1CCC(C)C2 (stereo not drawn)	?	nt	28.2µM*	20µM*	-0.2%
N#Cc1sc2nc(C3CC3)cc(-c3ccc(Cl)cc3)c2c1N	?	?	14.1µM*	4.47µM*	?
C[C@H](CO)N1C[C@H](C)[C@@H](CN(C)S(=O)(=O)c2ccc(F)cc2)Oc2ccc(NC(=O)Nc3ccc(C(F)(F)F)cc3)cc2C1=O	31.6µM*	nt	?	?	nt
O=C1[C@@H](Oc2ccccc2)[C@@H](c2cccnc2)N1c1ccccc1	35.5µM*	nt	-21.1%	i	nt
COc1ccc(CNC(=O)C(CC(C)C)NS(=O)(=O)c2ccc3c(c2)oc(=O)n3C)cc1 (stereo not drawn)	nt	?	-2.1%	-7.9%	6.5%[46.1 µM]

Assay outcomes (PubChem BioAssay)
